High-throughput results as filed in PubChem BioAssay.
TDP-43 yeast inh: inhibitors of TDP-43 toxicity in yeast; TDP-43 expressing yeast growth rescue, BacTiter-Glo, 24 h; Potency, µM (doses to about 46.1 µM), for inactives: top-dose growth rescue (activation), usual class: activators; 410,000 tested, 1.8% active; AID 652104; note: % of control where 0% means no effect; nearly all actives have a fitted effect of over 50% in size
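Readout is BacTiter-Glo luminescence of cell growth, so inhibitors register as activators. TDP-43-expressing yeast at OD600=0.02 in galactose medium, after raffinose pregrowth to mid-log, were incubated with compound for 24 hr at 30 deg C.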
FUS yeast rescue: suppressors of FUS proteinopathy in yeast. Potency, µM (highest dose often 76.6 µM), actives largely listed as activators. 390,000 tested, 0.24% active. S. cerevisiae FUS-expressing, growth rescue, OD600, 24 h;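 note: plate controls were DMSO vehicle for no effect and reference control for full effect; nearly all actives have a fitted effect of over 55% in size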
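Quantitative HTS measuring growth restoration of FUS-toxic yeast. Galactose-induced cells (OD 0.005) were exposed 24hr at 30C to compounds at several concentrations, then absorbance at 600 nm was recorded.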
Mito fusion yeast: blocks mitochondrial division or promotes mitochondrial fusion. Potency, µM (highest dose often 46.1 µM), without a hit: at the highest dose growth rescue (activation), most hits filed as activators. AID 485298. 320,000 tested, 0.23% active. S. cerevisiae fusion-defective mutant growth rescue, CellTiterGlo 48 h; note: % of control where 0% means no effect; nearly all actives have a fitted effect of over 45% in size
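Compounds are tested for their ability to restore growth of mitochondrial fusion-defective yeast strains at non-permissive 37C in YPEG medium over 48 hours. Viability is quantified by luciferase luminescence.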
Abeta rescue: restores growth of yeast expressing A-beta42 peptide. 410,000 tested, 0.063% active. AID 1347071. yeast expressing A-beta42, growth rescue, OD600, 48 h; response scale: 0% DMSO, 100% iron-clioquinol control. Potency, µM (highest dose often 46.1 µM), usual class: activators; note: nearly all actives have a fitted effect of over 55% in size
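Yeast A-beta toxicity model in growth medium with pinned compounds, 48 h at 30 C; growth read as absorbance at 600 nm. Normalized to FeCl3/clioquinol equimolar mix (positive) and DMSO (negative).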
aSyn yeast inh: rescues yeast growth from alpha-synuclein toxicity. Yeast expressing alpha-synuclein, growth rescue, BacTiter-Glo, 24 h. 370,000 tested, 0.14% active. Potency, µM (series often up to 46.1 µM), for inactives: at the highest dose growth rescue (activation), usual class: activators; note: % of control where 0% means no effect; nearly all actives have a fitted effect of over 65% in size
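Screening used galactose-induced yeast with toxic alpha-synuclein levels, exposed to compound for 24 hr at 30 deg C. Cell growth, read with BacTiter-Glo luminescence, gave the measured signal.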
Active calls of the source: *; i = inactive; ? = inconclusive; / = no result given; [ ] = remark or other dose. Most compounds without a hit are left out; they make up all but 2.2% or so of the library. Calls come from the whole dose curve; as a rule, active = well fitted curve in the direction sought with a large enough effect; inconclusive = small, poorly fitted or top-dose-only effect, or another doubt; inactive = no such curve, though single readings can be large; an effect the other way counts as inactive or inconclusive. Potency is the fitted concentration of half-maximal effect.

SMILES	TDP-43 yeast inh	FUS yeast rescue	Mito fusion yeast	Abeta rescue	aSyn yeast inh
O=C(Nc1ccc(C(=O)O)cc1)/C(=C\c1ccco1)NC(=O)c1ccco1	-16%	i	-4%	i	0%
CC(C)(C)N1C(=O)c2ccccc2NC(=O)C1C(=O)NCCc1ccccc1F (stereo not given)	2%	i	/	i	0%
CC(C)CCNC(=O)CCCOc1ccccc1	9%	i	1%	i	-2%
COc1ccccc1CNc1nc(Oc2cccc(F)c2)c2sccc2n1	35µM*	?	/	i	8%
CCOc1ccc(NS(=O)(=O)c2cnc(Cl)c(Cl)c2)cc1	-61%	/	-6%	i	8%
CCNc1ccc(Br)cc(C(=O)/C=C/c2c(Cl)cccc2Cl)c1=O	-6%	?	7%	i	15%
COc1ccc(C(C#N)c2ccc(Cl)nn2)cc1 (stereo not given)	23%	i	-5%	i	-8%
Cc1ccc(S(=O)(=O)N(C)C)cc1NC(=S)N(CCC#N)Cc1cccnc1	-14%	i	7.1µM*	i	-1%
Cc1ccc(S(=O)(=O)N2CCN(c3nc(-c4cncn4C)nc4ccccc34)CC2)cc1	/	/	/	/	2%
O=C(NCCSc1ccc(Cl)cc1)c1ccco1	7.1µM*	i	0%	i	-3%
CC(=O)N1N=C(N)SC1c1cccc([N+](=O)[O-])c1 (stereo not given)	4%	i	-3%	i	-3%
CCCc1ccc(C2Sc3ccccc3NC3=C2C(=O)c2ccccc23)cc1 (stereo not given)	10%	i	/	i	/
Cc1ccc(Cc2c(-c3cccc(Cl)c3)nc3ccc(C)cn23)cc1	28µM*	i	/	i	6%
O=C(Cn1ncc2c3ccccc3n(Cc3ccccc3F)c2c1=O)NCC1CCCO1 (stereo not given)	8%	?	-1%	i	3%
CC1=CC2=NC(=O)/C(=C\c3cccn3CCOc3cccc(C)c3)C(=N)N2O1	?	i	?	i	?
O=C(O)c1cc2ccccc2c2cc(Br)ccc12	-4%	i	11µM*	i	15%
O=C(NC(=S)Nc1ncc(Br)cc1Br)c1cncc(Br)c1	1%	i	-3%	i	-7%
CC(=O)Oc1cc2c(s1)CCN(C(C(=O)C1CC1)c1ccccc1F)C2 (stereo not given)	/	i	/	/	/
COc1ccc(N2C(=O)CC(N3CCC(O)(c4ccc(Br)cc4)CC3)C2=O)cc1 (stereo not given)	20µM*	i	-16%	i	9%
O=C(Nc1cccc(-c2csc(Nc3ccc(Cl)cc3)n2)c1)c1cccc(C(F)(F)F)c1	25µM*	i	-127%	i	-22%
C=CCC[C@H](Cc1ccc(F)cc1)C(=O)OC[C@@H](NC(=O)[C@@H](CC=C)CC(=O)N[C@@H](CO)Cc1ccccc1)C(C)(C)C	-30%	13µM*	/	i	-1%
COc1ccc(-c2c3c(=O)n(C)c(=O)n(C)c3cn2-c2cccc(N)c2)cc1	0%[9.22 µM]	?	/	i	/
Cc1cc(N2CCCC2)nc2ccc(NC(=S)NCCCN3CCC(C)CC3)cc12	-13%	i	-3%	i	3%
CCOc1ccc(NC(=O)c2cccc(NC(C)=O)c2)cc1S(=O)(=O)N1CCCC1	20%	i	6%	i	1%
CC(C)(C)c1ccc(OCC(=O)NNC(=S)NC(=O)c2ccccc2[N+](=O)[O-])c(Br)c1	18µM*	i	-10%	i	?
SMILES	TDP-43 yeast inh	FUS yeast rescue	Mito fusion yeast	Abeta rescue	aSyn yeast inh
Cc1ccc(C(=O)NCc2cccnc2)cc1S(=O)(=O)N1CCCCCC1	0%	/	0%	i	2%
COc1ccc(NC(=O)C2=C(C)C(=O)OC23CCC(C)CC3)c(OC)c1 (stereo not given)	20µM*	i	-7%	i	3%
COc1ccc(-c2ccc(C(=O)Nc3ccc(OC)nc3)c3occc23)c(C)c1	35µM*	?	/	i	-19%
CCn1c(/C=C/c2ccccc2F)nc2ccccc2c1=O	8.9µM*	i	0%	i	-5%
Cc1cccc(Nc2ncnc3onc(-c4cccc(Cl)c4)c23)c1C	13µM*	?	23%	i	-2%
O=C(O)CCSc1ccc2ccccc2n1	18µM*	i	5%	i	1%
COc1cccc(CNC(=O)c2ccc3oc(=O)n(Cc4ccccc4)c3c2)c1	25µM*	i	/	?	/
Cc1cc(C)c(C)c(S(=O)(=O)N2CCN(c3ncnc4ccccc34)CC2)c1C	0%	i	18µM*	i	6%
COc1ccc2c(c1)CC(C(=O)NCCc1ccc(S(N)(=O)=O)cc1)CO2 (stereo not given)	0%[9.22 µM]	i	/	i	/
COc1ccc(OC)c(NC(=O)c2cc(-c3ccc(F)cc3OC(C)C)n[nH]2)c1	22µM*	?	/	i	-8%
Fc1cccc2sc(N3CCCCC3)nc12	4%	i	1%	i	8%
c1ccc(CSc2nnc(-c3cccs3)n2Cc2ccco2)cc1	18µM*	i	23%	i	13%
CCOC(=O)c1ccc(NS(=O)(=O)c2ccc3[nH]c4c(c3c2)CCCCC4)cc1	6%	?	/	i	?
CCc1ccc(CCC(=O)Nc2ccc(Br)cc2)o1	22µM*	i	-4%	i	-25%
Cc1cc(C)c(S(=O)(=O)NCC(c2ccco2)S(=O)(=O)c2ccccc2)c(C)c1 (stereo not given)	-4%	i	/	i	/
Cc1ccc2oc(-c3ccc(C)c(NC(=O)COc4ccc(Cl)cc4C)c3)nc2c1	/	/	/	/	-3%
C=CCC[C@@H](Cc1ccc(F)cc1)C(=O)OC[C@@H]1CCCN1C(=O)[C@@H](CC=C)CC(=O)N(CCO)Cc1ccccc1	-5%	20µM*	/	i	-1%
C=CCN1[C@H](C)COc2cccc(N3CCSCC3)c2S1(=O)=O	/	i	/	/	/
Cn1c(=O)c(Cc2ccccc2)c(O)c2ccccc21	-1%	i	1%	i	-1%
Cc1cccc(N2CCN(C(=O)c3cc4c(=O)n(C)c5ccccc5c4s3)CC2C)c1 (stereo not given)	6%	i	/	i	/
CC1=C(C(=O)OCc2ccc(C)cc2)C(c2ccccc2C(F)(F)F)CC(=O)N1 (stereo not given)	-11%	i	/	i	/
C=CCn1c(O)c(N=NC(=S)Nc2cccc(C)c2)c2ccccc21	11µM*	/	9%	?	?
O=C(NC(=S)Nc1ccc(Br)cc1)C1CCC1	?	i	-4%	5.6µM*	-10%
COc1c(C)cccc1C(=O)Nc1ccc(Cl)c(-c2nc3cc(C)ccc3o2)c1	5%	i	/	i	/
Cc1ccc(/C=C/C(=O)c2ccc(N3CCOCC3)cc2)s1	?	i	1%	i	-9%
